Assay outcomes deposited in PubChem by several laboratories.
A selection: hits, their analogues and other compounds. The true share with any hit is near 12%.
Arbovirus anti: antivirals against arbovirus infection; arbovirus infection cell-based antiviral screen; inhibition, % at 10 µM; 200,000 compounds, 0.37% hits; AID 1251; in the data active = inhibition above about 30%
WT yeast gro inh: growth inhibition of WT yeast, mitochondrial fusion screen. AID 1362. 190,000 compounds, 2.1% hits. inhibition, % at 10 µM. mitochondrial fusion phenotypic screen, WT strain; in the data active = inhibition above about 58%; tested in S. cerevisiae
L major viab: reduces viability of Leishmania major promastigotes; resazurin fluorescence viability; inhibition, % at 10 µM; 200,000 compounds, 9% hits; AID 1063; in the data active = inhibition above about 50%;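 note: promastigotes grown with compound for 44 hours at 28 °C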
CHOP inhibitor: blocks CHOP induction under ER stress; AID 2732; CHO-K1 CHOP-promoter luciferase, tunicamycin-induced, 15-18 h; inhibition, % at 10 µM; 220,000 compounds, 3.8% hits;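 active = compounds that reduced the stress-induced luciferase reporter signal by more than about 70% of percent inhibition, limit read from the data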
Large screens that a line does not name were inactive.

Cc1cc(C(=O)CSc2nnc(-c3ccccc3)n2-c2ccccc2)c(C)n1-c1ncn[nH]1	none
COc1cnc(-c2ccccc2)nc1Oc1cccc(C)c1C	CHOP inhibitor 78.3
O=C(NC1CCCC1)C(c1ccc(Cl)cc1)N(Cc1ccc(F)cc1)C(=O)CCl (centres undefined)	L major viab 100
Cn1nc(C(F)(F)F)c(-c2cccc(C(F)(F)F)c2)c1NC(=O)CSCC(=O)O	none (no result: Arbovirus anti, WT yeast gro inh, L major viab)
CCN=C1SC(CC(=O)Nc2ccc(C(F)(F)F)cc2)C(=O)N1CC (centres undefined)	CHOP inhibitor 82
O=C(Cn1cncn1)N/N=C/c1ccc(Cl)cc1	none
Cc1ccc(OCC(=O)NNC(=O)c2ccoc2C)c(Br)c1	L major viab 72
Cc1cccc(Nc2ncnc3ccc(Br)cc23)c1	L major viab 56
O=c1oc2ccc3ccccc3c2cc1-c1nc2ccccc2o1	L major viab 100 (no result: Arbovirus anti, WT yeast gro inh, CHOP inhibitor)
CCOC(=O)C(=CN(CCc1ccccc1)CC(=O)OC)C(=O)OCC	none
O=C(O)c1cccc(CSc2n[nH]c(-c3ccc(Cl)cc3Cl)n2)c1	none
c1ccc(-c2csc(Nc3ccc4c(c3)OCCO4)n2)cc1	CHOP inhibitor 90
CCC(=O)N(Cc1c(C)nn(-c2ccccc2)c1Cl)c1ccc(Cl)cc1	L major viab 64.7
CCOC(=O)CSc1nnc(CNC(=O)c2ccc(OC)cc2OC)n1-c1ccc(OC)cc1	none
Cc1nn(Cc2ccc(Cl)c(Cl)c2)c(C)c1NC(=O)c1cc(-c2ccc3c(c2)OCO3)on1	L major viab 77
Cc1ccc(NC(=O)c2ccccc2NS(=O)(=O)c2ccc(Cl)s2)cc1	WT yeast gro inh 82, L major viab 53
CCCCc1nc2ccccc2c(N)c1CCC (tested in a mixture with another compound)	L major viab 95
CC(=O)c1ccc(N2Cc3ccccc3C3(CCOCC3)C2=N)cc1	none
C=CCn1c(=NC(=O)c2ccco2)sc2cc(C(=O)OCC)ccc21	CHOP inhibitor 84
CC(=O)Oc1ccc(C(=O)O)c(OC(C)=O)c1	none (no result: Arbovirus anti, WT yeast gro inh, L major viab)
OCCN1CCN(CC(O)COc2ccc(Cl)cc2)CC1 (centres undefined)	L major viab 74
CC1(C)Cc2c(sc3nc4n(-c5ccccc5)cnn4c(=O)c23)CO1	none (no result: Arbovirus anti, WT yeast gro inh, L major viab)
COc1ccc(C(=O)Nc2sc3c(c2C(=O)O)CC(C)(C)OC3)cc1	Arbovirus anti 34
C=C1CCN([C@@H](C)C(=O)NCCCCCC)S(=O)(=O)c2ccccc21	none (no result: Arbovirus anti, WT yeast gro inh, L major viab)
CC(=O)c1cccc(NS(=O)(=O)c2ccc(N/C=C\C(=O)c3ccc(C)cc3)cc2)c1	none
COc1ccccc1C/C(N)=N/OC(=O)c1cccc([N+](=O)[O-])c1	none
Cc1cccc(NC(=O)CSc2nnc(-c3ccco3)c(-c3ccco3)n2)c1C	L major viab 87
O=C(Nc1nc2cc3c(cc2s1)OCCO3)C1=COCCO1	CHOP inhibitor 94 (no result: Arbovirus anti, WT yeast gro inh, L major viab)
O=C(CN1CCCCC1)N1c2ccccc2CCc2ccccc21	none
O=C(CCSc1ccccc1)NC1CCCCCC1	none
O=C(CCNc1ccc(Br)cc1)c1cccc([N+](=O)[O-])c1	L major viab 88.4
C=CCSc1n[nH]c2nc3c(c(=O)n12)C1(CCCC1)Cc1ccccc1-3	CHOP inhibitor 70.6
CCN=c1scc(-c2cccs2)n1/N=C/c1cc(OC)ccc1O	L major viab 75
Cc1ccc(-c2cc(C(=O)N/N=C/C=C/c3ccccc3)n[nH]2)s1	none
COc1ccc(CC(C)N2CCN(Cc3ccccc3)CC2)c(OC)c1 (centres undefined)	L major viab 95.2
Cn1cc(C(=O)N/N=C/C(Br)=C/c2ccccc2)ccc1=O	L major viab 62
COc1ccc2oc(=O)c(-c3csc(Nc4ccc(O)cc4)n3)cc2c1	none
NNC(=O)c1ccc(COc2ccc3ccccc3c2)cc1	CHOP inhibitor 85 (no result: Arbovirus anti, WT yeast gro inh, L major viab)
Cc1cccc2cc3c(N)c(C(=O)N4CCc5ccccc54)sc3nc12	none
Cc1cccc(-c2nc(Nc3ccc(N4CCOCC4)cc3)c3ccccc3n2)c1	L major viab 73.6
COc1ccc(Cl)cc1NC(=O)C1CSC(c2ccncc2)=N1 (centres undefined)	none
COc1ccc(Cn2nnnc2CN(Cc2cc3cccc(C)c3[nH]c2=O)C2CCCC2)cc1	none
Cc1cccc(C)c1NS(=O)(=O)c1ccc(OCCNS(C)(=O)=O)cc1	none
O=C(c1cnc(Cl)c(Cl)c1)N1CCC(Cc2ccccc2)CC1	none
OCC1(Cc2ccccc2)CCN(Cc2cnc(-c3ccc(Cl)cc3)nc2)CC1	CHOP inhibitor 73.1
O=C(O)C1CC1C(=O)N1CCN(c2ccc(Cl)c(Cl)c2)CC1 (centres undefined)	L major viab 88
c1ccc(Cc2noc(CN3CCC(CN4CCOCC4)CC3)n2)cc1	none
O=C(CCc1ccccc1)NC(NC(=S)Nc1ccc(Cl)cc1)C(Cl)(Cl)Cl (centres undefined)	none
Cc1cc(NC(c2cccnc2)c2ccc3cccnc3c2O)no1 (centres undefined)	L major viab 99.4 (no result: CHOP inhibitor)
O=C(CN1CCN(C2CCCCC2)CC1)Nc1ccccc1-c1ccccc1	L major viab 59
COc1cc(NC(=O)c2csc3c2CCCC3)ncn1	CHOP inhibitor 71.5
CCOc1ccc2cc(C#N)c(SCC(=O)N3CCC(C)CC3)nc2c1	none
O=C1c2ccccc2C2(c3ccc(F)cc3)NCCN12 (centres undefined)	L major viab 58
c1ccc(CN2CCC(Nc3nc(-c4cccnc4)nc4ccccc34)CC2)cc1	L major viab 98
O=C(NN1CC(=O)N(c2cc(Cl)cc(Cl)c2)CC1=O)c1cccs1	none (no result: Arbovirus anti, WT yeast gro inh, L major viab)
COc1cccc(-n2c(Cc3cc(=O)[nH]c(=O)[nH]3)nnc2SCc2cccc(C(F)(F)F)c2)c1	none
CCCN(Cc1ccccc1)C(=S)Nc1cccc(C(F)(F)F)c1	L major viab 91
O=c1c2c3c(sc2nc2n1CCC2)CCC3	WT yeast gro inh 61
COC(=O)CCNC(=O)Cn1cnc2sc3c(c2c1=O)CCCC3	none
COc1ccc2c(c1)O[C@@H](c1ccc3c(c1)OCO3)[C@H](OC(=O)Nc1cc(OC)c(OC)c(OC)c1)C2=O	none
Cc1ccc(SCCNC(=O)c2ccc(C)c(S(=O)(=O)Nc3cccc(C)c3)c2)cc1	L major viab 77.5
Cc1occc1-c1nnc(SCC(=O)N2CCN(c3ccccc3F)CC2)n1C	none
Cn1ncc(C#N)c1/N=C/N(Cc1ccccc1)Cc1ccccc1	CHOP inhibitor 89.2
c1coc(CN2CNc3nc4ccccc4n3C2)c1	none (no result: Arbovirus anti, WT yeast gro inh, L major viab)
CC1=C(NCCc2ccccc2)CCC1=O	L major viab 64
O=C(NC1CCCCC1)c1ccc(-n2cnnn2)cc1	none (no result: Arbovirus anti, WT yeast gro inh, L major viab)
COc1ccc(NC(=O)CN(c2ccc([N+](=O)[O-])cc2)S(=O)(=O)c2ccccc2)c(OC)c1	L major viab 75
CCn1c(SCC(=O)N/N=C(\C)c2ccco2)nnc1-c1ccccc1	none
CCn1nnc(-c2ccccc2NC(=O)c2cnccn2)n1	none (no result: Arbovirus anti, WT yeast gro inh, CHOP inhibitor)
O=C(NN=C1C2CC3CC(C2)CC1C3)c1cc(Cl)ccc1O	none
CCOC(=O)CCC(NC(=O)CCCC(=O)NC(CCC(=O)OCC)C(=O)OCC)C(=O)OCC (centres undefined)	none
